14-3-3 Bad inh: disrupts binding of bovine 14-3-3 zeta to phospho-Bad peptide; TR-FRET 14-3-3zeta/Dy647-pBad peptide displacement, 1 h; inhibition, % at 21.7 µM; actives 0.71% (n = 220,000); AID 781;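 active means inhibition above about 70%, limit read from the data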;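 further: 0% = full 14-3-3 plus peptide FRET controls and 100% = background without 14-3-3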
Target sequence (P63103 whole entry, looked up): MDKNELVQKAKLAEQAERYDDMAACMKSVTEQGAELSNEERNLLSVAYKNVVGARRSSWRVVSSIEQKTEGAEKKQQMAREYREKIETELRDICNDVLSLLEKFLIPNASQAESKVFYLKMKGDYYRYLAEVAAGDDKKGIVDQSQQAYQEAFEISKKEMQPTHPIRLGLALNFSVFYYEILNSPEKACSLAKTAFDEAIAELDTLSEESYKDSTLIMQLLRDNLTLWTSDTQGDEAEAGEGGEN
ROMK mod: human ROMK K+ channel modulation, primary screen. P48048. actives 2% (n = 130,000). Tet-inducible ROMK, thallium flux fluorescence; actives lie on both sides. B-score at 10 µM;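 active means signal ratio slope over the read window, or its plate-corrected B-score, at least 3 SD from the plate mean, either direction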;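 further: B-score of the F/F0 ratio slope over 7 to 12 s after thallium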
Target sequence (P48048 whole entry, looked up): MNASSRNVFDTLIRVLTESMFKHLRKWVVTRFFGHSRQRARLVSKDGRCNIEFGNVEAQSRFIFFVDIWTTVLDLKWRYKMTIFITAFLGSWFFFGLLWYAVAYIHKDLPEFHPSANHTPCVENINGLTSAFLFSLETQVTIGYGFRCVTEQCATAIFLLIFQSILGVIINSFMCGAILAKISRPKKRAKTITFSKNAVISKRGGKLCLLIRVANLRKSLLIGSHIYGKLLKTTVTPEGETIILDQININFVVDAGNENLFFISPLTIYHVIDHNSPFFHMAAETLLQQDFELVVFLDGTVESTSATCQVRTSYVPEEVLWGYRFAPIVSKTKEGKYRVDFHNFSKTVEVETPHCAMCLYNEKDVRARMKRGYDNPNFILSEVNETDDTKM
TNF death inh: TNF-alpha cell death inhibition in Jurkat FADD-/- cells | activation (protection from cell death), % at 10 µM | actives 0.068% (n = 220,000) | Jurkat FADD-/- TNF necroptosis rescue, ATP luminescence, 24 h; 0 = TNF only, 100 = no-TNF cells | AID 463075;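 active means activation, meaning protection from cell death, of at least 50% relative to plate controls; inactive means activation below 50%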;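 further: necroptosis triggered by 40 ng/mL TNF-alpha added together with compound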
m-calpain inh: blocks pig calpain II enzyme activity; purified calpain II, fluorogenic peptide substrate, 30 min; inhibition, % at 16 µM; actives 0.37% (n = 220,000);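 active means inhibition above about 50%, limit read from the data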
Efa HMGR inh: inhibitors of class II HMG-CoA reductase from Enterococcus faecalis | purified E. faecalis HMGR, NADPH absorbance 340 nm kinetic | inhibition, % at 10 µM | actives 0.41% (n = 190,000) | AID 1066;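 active means inhibition above a set limit, the median over all tested compounds plus 3 SD, cut at about 9.5% in these data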;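 further: enzyme runs in reverse so mevalonate oxidation gives rising NADPH absorbance; 0% = complete reaction with DMSO and 100% = background rate lacking mevalonate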
zVAD death inh: blocks zVAD induced death of L929 cells. actives 0.38% (n = 220,000). viability rescue, % at 10 µM. L929 zVAD necroptosis rescue, ATP luminescence, 24 h; with zVAD 60 µM;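 active means activation, scaled between plate controls, above about 75%, limit read from the data; inactive means activation under that limit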;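 further: 0% = zVAD with DMSO and 100% = DMSO alone without zVAD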
Numbers without * were called inactive; . = no result given; [ ] = dose if it differs, or a comment. A selection: hits, their analogues and other compounds. The true share with any hit is near 3%.

SMILES | 14-3-3 Bad inh | ROMK mod | TNF death inh | m-calpain inh | Efa HMGR inh | zVAD death inh
COc1cc(/C=C2\SC(=O)N(c3ccc(Cl)cc3)C2=O)cc([N+](=O)[O-])c1O | 93* | 1.7 | 0 | 26 | -7 | -1
COC(=O)c1ccc(Cn2cc(C(F)(F)F)cc([N+](=O)[O-])c2=O)cc1 | -2 | 0.58 | -1 | 8 | -3 | 4
CCOCCn1c(CN2CCN(C)CC2)nc2c1c(=O)n(C)c(=O)n2C | -4 | . | 4 | -9 | . | 0
O=C(CC(=O)c1cc(Cl)ccc1O)c1ccccc1 | -12 | . | -4 | 8 | -1 | 0
COCCn1nnnc1C(c1ccccc1OC)N1CCN(c2ccccc2F)CC1 (centres undefined) | 74* | . | -2 | 23 | 0 | 1
O=C(Nc1cccnc1)c1cccc(S(=O)(=O)N2CCc3ccccc32)c1 | -16 | -1 | 0 | 7 | -7 | 1
O=C(NNC(=O)C1CCN(Cc2ccccc2)CC1)c1cccs1 | 73* | -0.31 | 1 | -6 | -1 | 0
CCOC(=O)c1oc2ccc(CNCCO)c(Cl)c2c1C | -7 | -0.0088 | 2 | -24 | 10* | 0
Cc1cccc(C)c1OC(=O)C(c1ccccc1)c1ccccc1 | 1 | -0.13 | -1 | 7 | -1 | 1
O=C(COC(=O)CNC(=O)c1ccc(Cl)cc1Cl)Nc1ccc(N2CCOCC2)cc1 | -6 | -0.31 | -1 | -26 | 0 | 2
COc1ccc(/C=N/N2CCOCC2)cc1COc1ccc(Cl)cc1 | -4 | -0.9 | -1 | 0 | 1 | 0
O=C(CN(C(=O)c1csnn1)c1cccc2ccccc12)NC1CCCC1 | 2 | -0.019 | 0 | -23 | 1 | 0
COC(=O)NNC(=O)COc1cc(C)ccc1C | 10 | 0.83 | 1 | 18 | -3 | 0
COc1cccc(-c2csc(/C(C#N)=C/Nc3cc4oc5ccccc5c4cc3OC)n2)c1 | -22 | -0.91 | 3 | -100 | 1 | 0
Cc1ccc(-c2sc(-c3cccnc3)nc2CC(=O)O)cc1 | 75* | 0.33 | 1 | -34 | -2 | 2
N#Cc1nc(-c2ccc(OCc3ccccc3)cc2)oc1NCc1cccnc1 | -4 | -0.82 | 2 | -37 | -2 | 1
CC(NC(=O)Nc1nnc(C(F)(F)F)s1)N1C(=O)C2C3C=CC(C3)C2C1=O (centres undefined) | 79* | . | -1 | 4 | -1 | 0
Cc1ccc(N2NC(=O)/C(=C/c3ccc(-c4ccc(Cl)c(C(=O)O)c4)o3)C2=O)cc1C | 0 | . | -1 | 29 | 0 | 0
Cc1oc(S(=O)(=O)N2CCCCC2)cc1NC(=O)Nc1ccc(Cl)cc1 | 0 | . | 2 | -15 | . | 7
C[C@H]1[C@H](C)CC[C@]2(C(=O)O)CC[C@]3(C)C(=CC[C@@H]4[C@@]5(C)C[C@@H](O)[C@H](O)C(C)(C)[C@@H]5CC[C@]43C)[C@H]12 | 5 | 0.71 | 0 | -90 | 18* | 7
COCCn1nnnc1C(c1ccc(OC)cc1)N1CCN(c2ccccc2F)CC1 (centres undefined) | 44 | . | 1 | 20 | -6 | 1
CC1=C/C(=N\NC(=S)Nc2cccnc2)CC(C)(C)C1 | -11 | 3* | 3 | 24 | -8 | 7
COC(=O)c1c(NC(=O)C2(C)Cc3ccccc3C(=O)O2)sc2c1CCCC2 (centres undefined) | -1 | 0.078 | 2 | -1 | -5 | 16
COc1cc(C)c(CNc2cccc(C)c2)cc1C | 73* | 0.015 | 0 | 16 | 0 | 1
CC(C)CN(CC(C)C)S(=O)(=O)N1CCC(C(=O)NCCc2ccc(Cl)cc2)CC1 | 0 | -0.34 | 1 | 22 | 1 | -1
SMILES | 14-3-3 Bad inh | ROMK mod | TNF death inh | m-calpain inh | Efa HMGR inh | zVAD death inh
CN(C)CCCN(C(=O)c1ccco1)c1nc2ccc(Br)cc2s1 | 2 | -0.025 | 2 | 13 | -1 | 5
CCOC(=O)CSc1ccc2nnc(CCNS(=O)(=O)c3ccccc3)n2n1 | 83* | 1.6 | 0 | 10 | 4 | 0
COc1ccccc1CNC(=O)C1CC(c2c(Cl)cccc2Cl)=NO1 (centres undefined) | 70* | . | -4 | -79 | -5 | 1
COC1(OC)N=C(N)C2(C#N)C(c3ccc(F)cc3)C12C#N (centres undefined) | -13 | 0.23 | 2 | 10 | -6 | 1
CC(C)(CO)CNC(=O)CCc1nnc(C2(c3ccc(Cl)cc3)CCC2)o1 | -1 | 0.7 | -1 | 24 | -2 | 0
CCCCC(=O)Nc1ccc(NC(=O)c2ccc([N+](=O)[O-])cc2)cc1OC | 5 | 0.28 | 2 | -14 | -2 | -1
COCCCNCCCOc1ccc(Cl)cc1Br | 74* | . | -2 | 15 | 2 | 0
CCCCn1c(=S)[nH]c2c(oc3ccc(Cl)cc32)c1=O | 4 | 4.8* | -2 | -2 | -5 | 0
Cc1noc(C)c1COC(=O)C(c1ccccc1)c1ccccc1 | -9 | -1 | -2 | 58* | -8 | -1
COC(=O)c1ccccc1NC(=O)Cn1nc2n(C)c3ccccc3n2c(=O)c1=O | 93* | . | 1 | -24 | -1 | 1
CC(C)n1c(Nc2ccccc2)nc2ccccc21 | -2 | -3.2* | -1 | 1 | -4 | 0
CCC(=O)N1CCc2cc(S(=O)(=O)N3CCc4ccccc4C3)ccc21 | -7 | 1 | -1 | 54* | -5 | 1
COc1ccc2[nH]c3nc(SCc4nnc(-c5ccccc5)o4)nnc3c2c1 | 74* | . | -3 | -12 | 0 | 0
CCC(=O)Nc1cccc(C(=O)/C=C/c2ccccc2)c1 | -10 | . | -17 | -24 | -1 | 1
O=c1c(C(c2ccccc2)c2c(O)sc3ccccc3c2=O)c(O)sc2ccccc12 | 19 | . | 0 | 51* | -1 | 1
CCCn1c(C)cc(-c2csc(N)n2)c1C | 74* | . | -3 | -137 | -5 | -1
O=S(=O)(N/N=C1/CCCc2ccccc21)c1ccc(Br)cc1 | 1 | -3.7* | -1 | -12 | 0 | 0
Cc1ccc(C)c(OCCCC(=O)Nc2nccs2)c1 | -6 | 0.22 | 2 | 69* | -2 | 0
S=C(Nc1ccccc1)N1CCCCCCC1 | -11 | 0.16 | 0 | -30 | -2 | 5
CN(C)c1ccc(/C=N/N=C2/NC(=O)/C(=C/c3ccc([N+](=O)[O-])cc3)S2)cc1 | 9 | . | -3 | -19 | -6 | 0
CC(=O)Nc1ccc(S(=O)(=O)N2CCN(Cc3ccccn3)CC2)cc1 | 71* | 0.39 | 1 | 8 | -3 | 1
Cc1cc(=O)oc2cc(OCC(=O)NCc3ccccn3)ccc12 | 7 | . | -1 | -25 | -1 | 1
Cc1ccc(NCC(=O)N/N=C/c2c[nH]c3ccccc23)cc1 | -3 | 0.99 | -6 | 70* | -9 | -1
Cc1cc(=O)oc2cc(OCC(=O)c3ccc4c(c3)NC(=O)CO4)ccc12 | 71* | 0.046 | 1 | -68 | 1 | 0
COc1ccccc1NC(=O)C(=O)NNC(=O)c1ccco1 | 2 | 1.8 | -4 | -3 | 0 | 0

Screening data deposited in PubChem BioAssay by several laboratories.
